# Several values for one entry are separate records, joined by “and”; a condition that tells them apart may be missing. Equal entries are not always repeated. Inconclusive results are not listed. Activity calls are given as the source filed them.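 The calls were made as follows, unless noted: active = normalized viability below 100% at a tested concentration; inactive = the rest.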
# Assays:
# [1] = viability loss in pontine glioma line – cell-based, SU-DIPG-XXV, MIPE5.0, CellTiter-Glo, qHTS, dose response (AID 1347065; cut-off not given, nearly all actives have AC50 up to about 26 µM;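 also: cells exposed to compound for 48 hours before ATP readout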); conditions: CellTiter-Glo ATP luminescence
# [2] = growth inhibition of DIPG cells – cell-based, MIPE4.0 library, CellTiter-Glo luminescence, qHTS (AID 1347066; cut-off not given, nearly all actives have AC50 up to about 30 µM;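 also: cells exposed to compound for 48 hours before readout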); conditions: SU-DIPG-VI viability, CellTiter-Glo ATP luminescence
# [3] = JHH-DIPG-1 glioma cell viability, MIPE5.0 library, CellTiter-Glo luminescence, qHTS (AID 1347067; cut-off not given, nearly all actives have AC50 up to about 26 µM;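 also: cells exposed to compound for 48 hours before readout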); conditions: JHH-DIPG-1 glioma viability, CellTiter-Glo ATP luminescence
# [4] = growth inhibition of DIPG cells – cell-based, MIPE5.0 library, qHTS (AID 1347068; cut-off not given, nearly all actives have IC50 up to about 30 µM;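 as to IC50: cells exposed to compound for 48 hours before viability readout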); conditions: SU-DIPG-XXV viability
# [5] = viability loss with induced miR-34 in A549 – imaging, A549 dox-inducible miR-34, nuclei and caspase counts, primary screen (AID 1347080;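 active = compounds whose cell count with miR-34 switched on is under 0.7 times the count with it off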); conditions: A549 miR-34 inducible, Hoechst nuclei count, 48 h
# [6] = compounds altering HSF1 focus formation in cells – imaging, Selleck Cancer Library (AID 1347162; in the data active = plate-normalised HSF1 focus index below about 0.46); conditions: human cells, HSF1 nuclear foci imaging, at 10 µM; SSMD: measured here: HSF1 foci SSMD mean; cell count: measured here: cell number; plate-normalised HSF1 focus index: stronger effect = lower value
# [7] = blockers of cellular phospholipid synthesis – cell-based, LOPAC library, screen 4, primary screen (AID 1347384; call rule not given here); conditions: animal cells, phospholipid biosynthesis inhibition screen; at 10 µM
# [8] = MELAS cybrid and Rieske KO viability enhancers – cell-based, MELAS cybrids, Rieske KO mouse fibroblasts, CellTiter-Glo, primary screen (AID 1508586;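 active = mean z-score across replicates of 1.96 or higher in either the MELAS or the Rieske mutant cell line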;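 also: z relative to plate mean and SD of compound and empty wells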); conditions: low glucose
# [9] = drug combination growth inhibition, ovarian cancer – cell-based, oncology-focused library, rucaparib conditional, profiling panel (AID 1508598); conditions: patient-derived ovarian cancer cells, CellTiter-Glo viability, 144 h, stronger effect = lower value
# [10] = stronger effect = lower value, cell number ratio, induced over uninduced
# [11] = measured here: relative caspase fold change +Dox/-Dox
# [12] = measured here: total cells with miR-34 induction, stronger effect = lower value
# [13] = measured here: total cells without miR-34 induction
# [14] = MELAS cybrid survival, CellTiter-Glo 48 h, stronger effect = higher value
# [15] = Rieske KO mouse fibroblast survival, CellTiter-Glo 72 h
smiles,measurement,setting,value
CC(=O)[C@]1(O)Cc2c(O)c3c(c(O)c2[C@@H](O[C@H]2C[C@H](N)[C@H](O)[C@H](C)O2)C1)C(=O)c1ccccc1C3=O,AC50,[1],5.25 µM (active)
same,AC50,[2],13.2 µM (active)
same,AC50,[3],4.68 µM (active)
same,IC50,[4],23.5 µM (active)
same,fold change,[5]; [10],1.18 (inactive) and 1.09 (inactive)
same,fold change,[5]; [11],0.974 and 1.09
same,cell count,[5]; [12],743 and 2700
same,cell count,[5]; [13],630 and 2460
same,SSMD,[6],-18.6
same,cell count,[6],5180
same,plate-normalised HSF1 focus index,[6],0.0445 (active)
same,outcome,[7],inactive
same,z-score,[8]; [14],2.62 (active)
same,z-score,[8]; [15],-0.996
CC(C)(C#N)c1cc(Cn2cncn2)cc(C(C)(C)C#N)c1,outcome,[1],inactive
same,outcome,[2],inactive
same,outcome,[3],inactive
same,outcome,[4],inactive
same,fold change,[5]; [10],0.875 (inactive) and 0.939 (inactive) and 0.952 (inactive)
same,fold change,[5]; [11],1 and 1.14
same,cell count,[5]; [12],8530 and 7350 and 9720
same,cell count,[5]; [13],9750 and 7820 and 10200
same,SSMD,[6],1.85
same,cell count,[6],7640
same,plate-normalised HSF1 focus index,[6],1.07 (inactive)
same,z-score,[8]; [14],-0.386 (inactive) and -0.452 (inactive) and -0.582 (inactive)
same,z-score,[8]; [15],0.599 and -0.518 and -0.151
same,viability,"[9]; at 0.000305 µM, OCI-C5x cells, with rucaparib 10 µM, 100% = cells with rucaparib alone",109% (inactive)
same,viability,"[9]; at 0.000305 µM, OCI-C5x cells, without rucaparib",102% (inactive)
same,viability,"[9]; at 0.000305 µM, OCI-P5x cells, with rucaparib 20 µM, 100% = cells with rucaparib alone",98.5% (active)
same,viability,"[9]; at 0.000305 µM, OCI-P5x cells, without rucaparib",90.6% (active)
same,viability,"[9]; at 0.00122 µM, OCI-C5x cells, with rucaparib 10 µM, 100% = cells with rucaparib alone",107% (inactive)
same,viability,"[9]; at 0.00122 µM, OCI-C5x cells, without rucaparib",98.9% (active)
same,viability,"[9]; at 0.00122 µM, OCI-P5x cells, with rucaparib 20 µM, 100% = cells with rucaparib alone",102% (inactive)
same,viability,"[9]; at 0.00122 µM, OCI-P5x cells, without rucaparib",95.3% (active)
same,viability,"[9]; at 0.00488 µM, OCI-C5x cells, with rucaparib 10 µM, 100% = cells with rucaparib alone",115% (inactive)
same,viability,"[9]; at 0.00488 µM, OCI-C5x cells, without rucaparib",107% (inactive)
same,viability,"[9]; at 0.00488 µM, OCI-P5x cells, with rucaparib 20 µM, 100% = cells with rucaparib alone",104% (inactive)
same,viability,"[9]; at 0.00488 µM, OCI-P5x cells, without rucaparib",100% (inactive)
same,viability,"[9]; at 0.0195 µM, OCI-C5x cells, with rucaparib 10 µM, 100% = cells with rucaparib alone",113% (inactive)
same,viability,"[9]; at 0.0195 µM, OCI-C5x cells, without rucaparib",107% (inactive)
same,viability,"[9]; at 0.0195 µM, OCI-P5x cells, with rucaparib 20 µM, 100% = cells with rucaparib alone",110% (inactive)
same,viability,"[9]; at 0.0195 µM, OCI-P5x cells, without rucaparib",104% (inactive)
same,viability,"[9]; at 0.0781 µM, OCI-C5x cells, with rucaparib 10 µM, 100% = cells with rucaparib alone",105% (inactive)
same,viability,"[9]; at 0.0781 µM, OCI-C5x cells, without rucaparib",109% (inactive)
same,viability,"[9]; at 0.0781 µM, OCI-P5x cells, with rucaparib 20 µM, 100% = cells with rucaparib alone",108% (inactive)
same,viability,"[9]; at 0.0781 µM, OCI-P5x cells, without rucaparib",109% (inactive)
same,viability,"[9]; at 0.313 µM, OCI-C5x cells, with rucaparib 10 µM, 100% = cells with rucaparib alone",103% (inactive)
same,viability,"[9]; at 0.313 µM, OCI-C5x cells, without rucaparib",108% (inactive)
same,viability,"[9]; at 0.313 µM, OCI-P5x cells, with rucaparib 20 µM, 100% = cells with rucaparib alone",112% (inactive)
same,viability,"[9]; at 0.313 µM, OCI-P5x cells, without rucaparib",113% (inactive)
same,viability,"[9]; at 1.25 µM, OCI-C5x cells, with rucaparib 10 µM, 100% = cells with rucaparib alone",115% (inactive)
same,viability,"[9]; at 1.25 µM, OCI-C5x cells, without rucaparib",115% (inactive)
same,viability,"[9]; at 1.25 µM, OCI-P5x cells, with rucaparib 20 µM, 100% = cells with rucaparib alone",111% (inactive)
same,viability,"[9]; at 1.25 µM, OCI-P5x cells, without rucaparib",112% (inactive)
same,viability,"[9]; at 5 µM, OCI-C5x cells, with rucaparib 10 µM, 100% = cells with rucaparib alone",130% (inactive)
same,viability,"[9]; at 5 µM, OCI-C5x cells, without rucaparib",115% (inactive)
same,viability,"[9]; at 5 µM, OCI-P5x cells, with rucaparib 20 µM, 100% = cells with rucaparib alone",115% (inactive)
same,viability,"[9]; at 5 µM, OCI-P5x cells, without rucaparib",109% (inactive)
COc1ccc2nc(S(=O)Cc3ncc(C)c(OC)c3C)[nH]c2c1 (stereo unspecified),outcome,[1],inactive
same,outcome,[2],inactive
same,outcome,[3],inactive
same,outcome,[4],inactive
CC1(C)O[C@@H]2C[C@H]3[C@@H]4C[C@H](F)C5=CC(=O)C=C[C@]5(C)[C@@]4(F)[C@@H](O)C[C@]3(C)[C@]2(C(=O)CO)O1,outcome,[1],inactive
same,outcome,[2],inactive
same,outcome,[3],inactive
same,outcome,[4],inactive
same,fold change,[5]; [10],0.962 (inactive) and 0.858 (inactive)
same,fold change,[5]; [11],2.42 and 1.12
same,cell count,[5]; [12],7620 and 6920
same,cell count,[5]; [13],7920 and 8070
same,z-score,[8]; [14],0.713 (inactive) and 0.472 (inactive)
same,z-score,[8]; [15],0.469 and 1.67
C[N+]1(C)[C@@H]2CC(OC(=O)[C@H](CO)c3ccccc3)C[C@H]1[C@@H]1O[C@@H]12 (stereo partly specified),outcome,[1],inactive
same,outcome,[2],inactive
same,outcome,[3],inactive
same,outcome,[4],inactive
C#C[C@]1(O)CC[C@H]2[C@@H]3CCc4cc(OC)ccc4[C@H]3CC[C@@]21C,outcome,[1],inactive
same,outcome,[2],inactive
same,outcome,[3],inactive
same,outcome,[4],inactive
same,fold change,[5]; [10],0.882 (inactive)
same,fold change,[5]; [11],0.717
same,cell count,[5]; [12],9180
same,cell count,[5]; [13],10400
same,z-score,[8]; [14],1.7 (inactive)
same,z-score,[8]; [15],0.807
NC(=O)c1ncn([C@@H]2O[C@H](CO)[C@@H](O)[C@H]2O)c1O,outcome,[1],inactive
same,outcome,[2],inactive
same,outcome,[3],inactive
same,outcome,[4],inactive
same,fold change,[5]; [10],1.09 (inactive)
same,fold change,[5]; [11],1.07
same,cell count,[5]; [12],10800
same,cell count,[5]; [13],9890
same,outcome,[7],inactive
CN(C)CCc1c[nH]c2ccc(CS(=O)(=O)N3CCCC3)cc12,outcome,[1],inactive
same,outcome,[2],inactive
same,outcome,[3],inactive
same,outcome,[4],inactive
same,fold change,[5]; [10],0.94 (inactive)
same,fold change,[5]; [11],1.05
same,cell count,[5]; [12],7180
same,cell count,[5]; [13],7640
same,z-score,[8]; [14],-0.0807 (inactive)
same,z-score,[8]; [15],-0.352
CCCCN(CCCC)CCC(O)c1cc2c(Cl)cc(Cl)cc2c2cc(C(F)(F)F)ccc12 (stereo unspecified),AC50,[1],23.5 µM (active)
same,AC50,[2],23.5 µM (active)
same,AC50,[3],16.6 µM (active)
same,IC50,[4],20.9 µM (active)
same,fold change,[5]; [10],0.972 (inactive)
same,fold change,[5]; [11],0.81
same,cell count,[5]; [12],8330
same,cell count,[5]; [13],8580
same,z-score,[8]; [14],-1.05 (inactive)
same,z-score,[8]; [15],-0.678
NCCS(=O)(=O)O,outcome,[1],inactive
same,outcome,[2],inactive
same,outcome,[3],inactive
same,outcome,[4],inactive
same,fold change,[5]; [10],0.992 (inactive) and 0.904 (inactive)
same,fold change,[5]; [11],1.43 and 3.02
same,cell count,[5]; [12],10100 and 12500
same,cell count,[5]; [13],10200 and 13800
same,outcome,[7],inactive
Cn1cnc2c1c(=O)[nH]c(=O)n2C,outcome,[1],inactive
same,AC50,[2],20.9 µM (active)
same,outcome,[3],inactive
same,outcome,[4],inactive
same,fold change,[5]; [10],0.912 (inactive) and 0.854 (inactive) and 0.906 (inactive)
same,fold change,[5]; [11],0.922 and 1.4 and 3.48
same,cell count,[5]; [12],9550 and 8390 and 11600
same,cell count,[5]; [13],10500 and 9820 and 12900
same,outcome,[7],inactive
same,z-score,[8]; [14],-0.269 (inactive)
same,z-score,[8]; [15],-0.702
CCC[C@H](N[C@@H](C)C(=O)N1[C@H](C(=O)O)C[C@@H]2CCCC[C@@H]21)C(=O)OCC,outcome,[1],inactive
same,outcome,[2],inactive
same,outcome,[3],inactive
same,outcome,[4],inactive
same,fold change,[5]; [10],0.917 (inactive) and 0.847 (inactive)
same,fold change,[5]; [11],0.846 and 3.59
same,cell count,[5]; [12],9000 and 11500
same,cell count,[5]; [13],9820 and 13600
same,z-score,[8]; [14],0.628 (inactive)
same,z-score,[8]; [15],-0.272
Cn1c(=O)c2c(ncn2CC(O)CO)n(C)c1=O (stereo unspecified),outcome,[1],inactive
same,outcome,[2],inactive
same,outcome,[3],inactive
same,outcome,[4],inactive
same,fold change,[5]; [10],0.891 (inactive) and 0.954 (inactive) and 0.903 (inactive)
same,fold change,[5]; [11],1.59 and 0.805 and 1.72
same,cell count,[5]; [12],9080 and 7480 and 11300
same,cell count,[5]; [13],10200 and 7830 and 12600
same,z-score,[8]; [14],-0.421 (inactive) and 0.782 (inactive)
same,z-score,[8]; [15],0.428 and -0.0518
CC(C)c1ccc2oc3nc(N)c(C(=O)O)cc3c(=O)c2c1,outcome,[1],inactive
same,outcome,[2],inactive
same,outcome,[3],inactive
same,outcome,[4],inactive
same,fold change,[5]; [10],0.955 (inactive)
same,fold change,[5]; [11],1.68
same,cell count,[5]; [12],9060
same,cell count,[5]; [13],9490
same,z-score,[8]; [14],0.841 (inactive)
same,z-score,[8]; [15],-1.05
